The term % Inhibition denotes the drop in the measured response relative to a control, in per cent.

In all, about 4,800 compounds went through this assay and about 420 (8.8%) showed an effect of 50% or more. For the sample, strong results were picked, then their nearest neighbours and some compounds at random.

The test system of this test is Plasmodium falciparum. In words: Confirmatory screen in NF54 nanoGlo assay, in single point, at 2uM, 72h. Type of test: functional, Erythrocyte. The conditions noted are these: timepoint 72 hour.
On to `O=C(CN1C=CCC=C1c1nc(-c2ccc(Br)cc2)cs1)c1ccccc1`, for which the “% Inhibition” value worked out at 35%.
On to `Nc1ncc(C(=O)N2CCC3(CCCCCC3)C2)s1`, for which the “% Inhibition” value amounted to 98%.
Regarding `CCCOc1cc2nc(C(F)(F)F)cc(-c3cccs3)c2cc1OCCC`, the “% Inhibition” value was -4%.
The value for `COc1ccc(CNC(=O)N2C[C@H](C)OC3(CCCCC3)C2)cc1OC(F)F` was -8%.
Turning to `COc1cccc(CC(=O)N2CCc3nc(N4CCC(C)CC4)nc(Oc4ccccc4OC)c3C2)c1`, the “% Inhibition” value was 45%.
The value for `CC1=C(C(=O)Nc2cccc(Cl)c2)[C@H](c2csnn2)NC(=O)N1` was -20%; that for `COc1cccc(NC(=O)N2CC(O)CC2C2CCCCC2)c1` (configuration not stated) was -3%.
With `CC1(C)Oc2ccc(NC(=O)c3ccco3)cc2NC1=O`, the “% Inhibition” value is given as -2%.
The result for `COc1ccc(-c2nccn3cc(C(=O)NCCc4ccncc4)nc23)cc1` reads -1%.
The result for `Nc1ncnc(NCc2cccnc2OCC(F)F)c1Cl` reads 7%.
Consider `CCN1c2cc(C(=O)Nc3ccc(OC)cc3OC)ccc2C(=O)N2CCCC[C@H]21`, for which the “% Inhibition” value is given as 8%.
For `C[C@@H](C(=O)Nc1cccc2ccccc12)c1ccc(-c2ccccc2)c(F)c1`, the “% Inhibition” value is listed as -11%.
On to `O=C1CCc2[nH]c(=O)n(C3CCCCC3)c(=O)c21`, for which the “% Inhibition” value was 4%.
For the compound `Cc1ccc(-c2cc(O)cc(CC[C@H]3CCCCN3)c2)c(C)n1`, the “% Inhibition” value is reported as 53%.
The result for `Cc1cc(C)cc(-c2cc3nc(C)cc(N4CCC(C(=O)Nc5ccc(C)c(Cl)c5)CC4)n3n2)c1` reads 0%; that for `Cc1cc(NC(=O)c2cccc(S(=O)(=O)NC3CC3)c2)no1`, -8%; that for `Cc1nn(CCc2nnc(-c3ccc4c(c3)OCO4)o2)c(C)c1Cl`, -3%.
Take `Cc1cc(NC(=O)Cn2ncnc2-c2cccc(C#N)c2)n(C)n1`: the “% Inhibition” value is -1%.
The value for `CN(C)C(=O)c1cc2c(s1)CC[C@H](C(=O)NCCN1CCOCC1)C2` was 6%; that for `O=S1(=O)NC(c2ccccc2)(c2ccccc2)c2ccccc21` was 1%; that for `CC1(C)Oc2ccc(S(=O)(=O)NC3CCCCC3)cc2NC1=O` was -8%.
The value for `CC(=O)N1CCC(Nc2ccc3c(c2)CCC(=O)N3)CC1` was -17%; that for `Nc1nc(N2CCN(c3ccc(F)c(Cl)c3)CC2)cc([C@H]2C[C@@H](N)C2)n1` was 32%.
The value for `Cc1nn(C)c(C)c1-c1cc(C(=O)Nc2sc3c(c2C#N)CCCC3)c2ccccc2n1` was -13%; that for `Cc1cnc(C2CCC2)n1CCNS(=O)(=O)c1ccccc1` was -4%; that for `O=C(Nc1ccc(F)c(Cl)c1)c1ccn(COc2ccccc2Cl)n1` was -6%.
For the compound `Fc1ccc(C2=C[C@@H](c3ccc(Cl)cc3)N3N=C(c4ccc(Cl)cc4)NC3=N2)cc1`, the “% Inhibition” value was 99%.

The record behind these values is ChEMBL document CHEMBL4888484, “Replenishing the malaria drug discovery pipeline: Screening and hit evaluation of the MMV Hit Generation Library 1 (HGL1) against asexual blood stage Plasmodium falciparum ,using a nano luciferase reporter read-out” (2022).
